Results reported in PubChem BioAssay.
Activity calls are given as the source filed them.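 The calls were made as follows: active = compounds killing one labelled cell type while sparing the other, by normalised counts and ratio limits, not self-fluorescent; inactive = the rest.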

Experiment: EMT-state selective cytotoxicity in co-culture – imaging, PC-3E GFP, TEM4-18 mCherry, primary screen (AID 1345086);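 also: cells exposed to compound for 72 h before imaging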;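 as to red/green cell ratio (normalised): normalised mesenchymal count divided by normalised epithelial count so high means epithelial killing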
Details: PC-3E GFP / TEM4-18 mCherry co-culture, imaging cell counts; at 1 µM; actives lie on both sides; counts scaled to control wells, 1 = unselective

Structure (SMILES)	red/green cell ratio (normalised)
C=C1OC(=O)C23C1OC(CC(O)C2O)C3C (stereo not given)	0.9 (inactive)
CC1CCC2(OC1)OC1CC3C4CCC5C[C@@H](O)CCC5(C)C4=CCC3(C)C1[C@@H]2C (stereo not given in full)	0.87 (inactive)
CCC1=CC2CN(C1)Cc1c([nH]c3ccccc13)[C@@](C(=O)OC)(c1cc3c(cc1OC)N(C)[C@H]1[C@@](O)(C(=O)OC)[C@H](OC(C)=O)[C@]4(CC)C=CCN5CC[C@]31[C@@H]54)C2 (stereo not given in full)	1.47 (inactive)
O=C1NCC[C@H]1Oc1ccc(Oc2cnc3ccc(Cl)cc3n2)cc1	0.76 (inactive)
Cc1cn(CC(=O)O)c(=O)[nH]c1=O	0.86 (inactive)
O=c1c(O)c(-c2ccccc2)oc2ccc3occc3c12	0.81 (inactive)
O=c1c(O)c(-c2ccc(O)c(O)c2)oc2c(O[C@@H]3O[C@H](CO)[C@H](O)[C@@H](O)[C@H]3O)c(O)cc(O)c12	0.95 (inactive)
COC(=O)C[C@@H]1C2(C)C(=O)[C@@H](CC3C2CC[C@]2(C)C3CC(=O)O[C@H]2c2ccoc2)[C@H](OC(C)=O)C1(C)C (stereo not given in full)	0.92 (inactive)
O=C1N=NC(=O)N1c1ccccc1	0.86 (inactive)
O=c1c(O)cccc2cc(O)c(O)c(O)c12	0.92 (inactive)

Same assay, conditions: PC-3E GFP / TEM4-18 mCherry co-culture, imaging cell counts; measured here: epithelial PC-3E GFP cell survival; at 1 µM

Structure (SMILES)	normalised cell number
C=C1OC(=O)C23C1OC(CC(O)C2O)C3C (stereo not given)	1.26
CC1CCC2(OC1)OC1CC3C4CCC5C[C@@H](O)CCC5(C)C4=CCC3(C)C1[C@@H]2C (stereo not given in full)	1.08
CCC1=CC2CN(C1)Cc1c([nH]c3ccccc13)[C@@](C(=O)OC)(c1cc3c(cc1OC)N(C)[C@H]1[C@@](O)(C(=O)OC)[C@H](OC(C)=O)[C@]4(CC)C=CCN5CC[C@]31[C@@H]54)C2 (stereo not given in full)	0.13
O=C1NCC[C@H]1Oc1ccc(Oc2cnc3ccc(Cl)cc3n2)cc1	1.18
Cc1cn(CC(=O)O)c(=O)[nH]c1=O	1.15
O=c1c(O)c(-c2ccccc2)oc2ccc3occc3c12	1.22
O=c1c(O)c(-c2ccc(O)c(O)c2)oc2c(O[C@@H]3O[C@H](CO)[C@H](O)[C@@H](O)[C@H]3O)c(O)cc(O)c12	1.06
COC(=O)C[C@@H]1C2(C)C(=O)[C@@H](CC3C2CC[C@]2(C)C3CC(=O)O[C@H]2c2ccoc2)[C@H](OC(C)=O)C1(C)C (stereo not given in full)	1.04
O=C1N=NC(=O)N1c1ccccc1	1.19
O=c1c(O)cccc2cc(O)c(O)c(O)c12	1.11

Same assay, conditions: PC-3E GFP / TEM4-18 mCherry co-culture, imaging cell counts; measured here: mesenchymal TEM4-18 mCherry cell survival; at 1 µM

Structure (SMILES)	normalised cell number
C=C1OC(=O)C23C1OC(CC(O)C2O)C3C (stereo not given)	1.14
CC1CCC2(OC1)OC1CC3C4CCC5C[C@@H](O)CCC5(C)C4=CCC3(C)C1[C@@H]2C (stereo not given in full)	0.94
CCC1=CC2CN(C1)Cc1c([nH]c3ccccc13)[C@@](C(=O)OC)(c1cc3c(cc1OC)N(C)[C@H]1[C@@](O)(C(=O)OC)[C@H](OC(C)=O)[C@]4(CC)C=CCN5CC[C@]31[C@@H]54)C2 (stereo not given in full)	0.2
O=C1NCC[C@H]1Oc1ccc(Oc2cnc3ccc(Cl)cc3n2)cc1	0.9
Cc1cn(CC(=O)O)c(=O)[nH]c1=O	0.99
O=c1c(O)c(-c2ccccc2)oc2ccc3occc3c12	0.99
O=c1c(O)c(-c2ccc(O)c(O)c2)oc2c(O[C@@H]3O[C@H](CO)[C@H](O)[C@@H](O)[C@H]3O)c(O)cc(O)c12	1.01
COC(=O)C[C@@H]1C2(C)C(=O)[C@@H](CC3C2CC[C@]2(C)C3CC(=O)O[C@H]2c2ccoc2)[C@H](OC(C)=O)C1(C)C (stereo not given in full)	0.95
O=C1N=NC(=O)N1c1ccccc1	1.03
O=c1c(O)cccc2cc(O)c(O)c(O)c12	1.02
